PubChem BioAssay AID1159580 (chemical genetic matrix, 2015)
Hit rate of the full screen: of about 5,500 compounds, about 2,000 (36%) were called active. Inconclusive results (about 18%) are left out. Rule as the data show it: active = normalized growth mostly below about 0.91 (no sharp cut-off); inconclusive = no clear call, values can overlap the other calls; inactive = mostly above about 0.92. This is one part of the list.

Test: chemical genetic growth profiling, strain panel (AID 1159580);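 also: tested at 20 µM; growth read once vehicle control cultures reached saturation at 30 °C; 1 = growth at the plate median or of vehicle wells; lower values mean less growth of the strain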
Conditions: S. cerevisiae deletion strains, growth OD

Measured: normalized growth

CO[C@H]1[C@@H](O)[C@@H](C)O[C@H](O[C@H]2CCC3(C)C4CCC5(C)[C@@H](C6=CC(=O)OC6)CC[C@]5(O)[C@@H]4CC[C@]3(O)C2)[C@@H]1O (stereo not given in full)
inactive: locus YAL021C, strain ccr4, hits give low values 0.993 | locus YAL026C, strain drs2, hits give low values 1.04 | locus YAL030W, strain snc1, hits give low values 1.03 | locus YBL061C, strain skt5, hits give low values 1.05 | locus YBR009C, strain hhf1, hits give low values 1.02 | locus YBR023C, strain chs3, hits give low values 1.03 | locus YBR171W, strain sec66, hits give low values 1.03 | locus YBR231C, strain swc5, hits give low values 1.02 | locus YBR279W, strain paf1, hits give low values 1.02 | locus YCL011C, strain gbp2, hits give low values 1.03 | locus YCL016C, strain dcc1, hits give low values 1.02 | locus YCL061C, strain MRC1, hits give low values 1.02 | locus YCL069W, strain vba3, hits give low values 1.02 | locus YCR088W, strain abp1, hits give low values 1.02 | locus YDL005C, strain med2, hits give low values 1.03 | locus YDL040C, strain nat1, hits give low values 1 | locus YDR001C, strain nth1, hits give low values 1.02 | locus YDR069C, strain doa4, hits give low values 1.03 | locus YDR137W, strain rgp1, hits give low values 1.04 | locus YDR159W, strain sac3, hits give low values 1.04 | locus YDR195W, strain ref2 1.01 | locus YDR297W, strain sur2, hits give low values 1.04 | locus YDR334W, strain swr1, hits give low values 1.02 | locus YDR335W, strain msn5, hits give low values 1.02 | locus YDR392W, strain spt3, hits give low values 1.02 | locus YEL003W, strain gim4, hits give low values 1.02 | locus YEL037C, strain rad23, hits give low values 1.02 | locus YEL061C, strain CIN8 (second series), hits give low values 1.02 | locus YER015W, strain faa2, hits give low values 1.02 | locus YER016W, strain bim1, hits give low values 1.02 | locus YER111C, strain swi4, hits give low values 1.03 | locus YER155C, strain BEM2 (second series), hits give low values 1.04 | locus YFR010W, strain ubp6, hits give low values 1.04 | locus YGL167C, strain pmr1, hits give low values 1.03 | locus YGL173C, strain kem1, hits give low values 1.04 | locus YGL227W, strain vid30, hits give low values 1.01 | locus YGL240W, strain doc1, hits give low values 1.04 | locus YGL253W, strain hxk2, hits give low values 1.03 | locus YHR013C, strain ard1, hits give low values 1.04 | locus YHR027C, strain rpn1, hits give low values 1.05 | locus YHR030C, strain SLT2, hits give low values 1.05 | locus YHR079C, strain IRE1, hits give low values 1.08 | locus YHR142W, strain chs7, hits give low values 1.03 | locus YJL092W, strain hpr5, hits give low values 1.02 | locus YJL095W, strain BCK1 (second series), hits give low values 1.02 | locus YJL095W, strain BCK1, hits give low values 1.04 | locus YJL115W, strain asf1, hits give low values 1.04 | locus YJL129C, strain trk1, hits give low values 1.03 | locus YJL154C, strain vps35, hits give low values 1.02 | locus YJL164C, strain tpk1, hits give low values 1.01 | locus YJL166W, strain qcr8, hits give low values 1.03 | locus YJL187C, strain SWE1, hits give low values 1.03 | locus YJR066W, strain TOR1, hits give low values 1.01 | locus YKL160W, strain elf1, hits give low values 1.01 | locus YKR026C, strain gcn3, hits give low values 1.02 | locus YKR091W, strain srl3, hits give low values 1.02 | locus YLL001W, strain dnm1, hits give low values 1.03 | locus YLL026W, hits give low values 1.03 | locus YLL041C, strain sdh2, hits give low values 1.02 | locus YLR027C, strain aat2, hits give low values 1 | locus YLR113W, strain HOG1, hits give low values 0.976 | locus YLR221C, strain rsa3, hits give low values 1.03 | locus YLR258W, strain gsy2, hits give low values 1 | locus YLR262C, strain YPT6 (second series), hits give low values 1.03 | locus YLR320W, strain mms22, hits give low values 1.03 | locus YLR342W, strain FKS1, hits give low values 1.03 | locus YLR357W, strain rsc2, hits give low values 1.06 | locus YLR370C, strain arc18, hits give low values 1.01 | locus YLR384C, strain iki3, hits give low values 1.04 | locus YML120C, strain ndi1, hits give low values 1.01 | locus YMR058W, strain fet3, hits give low values 1.03 | locus YMR125W, strain sto1, hits give low values 1.03 | locus YMR129W, hits give low values 1.02 | locus YMR205C, strain PFK2, hits give low values 1.06 | locus YMR231W, strain pep5, hits give low values 1 | locus YNL071W, strain lat1, hits give low values 1.02 | locus YNL183C, strain NPR1, hits give low values 1 | locus YNL209W, strain ssb2, hits give low values 1.02 | locus YNL248C, strain rpa49, hits give low values 1.03 | locus YNL322C, strain KRE1 (second series), hits give low values 1.02 | locus YNR049C, strain mso1, hits give low values 1.04 | locus YOR001W, strain rrp6, hits give low values 1.03 | locus YOR070C, strain gyp1, hits give low values 1.02 | locus YOR080W, strain dia2, hits give low values 1.04 | locus YOR083W, strain WHI5, hits give low values 1.02 | locus YOR106W, strain vam3, hits give low values 1.03 | locus YOR231W, strain MKK1, hits give low values 1.04 | locus YOR265W, strain rbl2, hits give low values 1.04 | locus YOR270C, strain vph1, hits give low values 1.08 | locus YOR290C, strain snf2, hits give low values 1.01 | locus YPL051W, strain arl3, hits give low values 1.01 | locus YPL078C, strain atp4, hits give low values 1.02 | locus YPL106C, strain sse1, hits give low values 1.02 | locus YPL240C, strain hsp82, hits give low values 1.01 | locus YPL256C, strain CLN2, hits give low values 1.08
